Measured values taken from PubChem BioAssay.
Activity calls are given as the source filed them.

Columns and labels:
[1] = E. coli DRC41 culture turbidity changes, primary screen, E. coli filamentation inducer project, strain DRC41, OD650, 48 h (AID 1152);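 note: E. coli MC1000 strain DRC41 lacking acrAB efflux pump and sulA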; settings: E. coli DRC41 (acrAB sulA), higher = more signal, called active from +8 up or from −8 down
[2] = small-molecule binders of probe aLefty1, primary screen, biochemical, small-molecule microarray, 635/667 nm fluorescence (AID 1153); settings: higher = more signal;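 note: score merges spot fluorescence with signal-to-noise ratio from the scanned slide images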
[3] = PSAC antagonists in infected red cells, primary screen, cell-based, P. falciparum Indochina, OD700, 1 h (AID 1154); settings: P. falciparum Indochina infected RBC osmotic lysis, higher = more signal, called active from +8 up or from −8 down
[4] = PSAC antagonists in infected red cells, primary screen, cell-based, P. falciparum Indochina, OD700, 2 h (AID 1155);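 note: lysis reports solute entry through the parasite surface anion channel PSAC; channel blockers reduce lysis of infected cells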; settings: P. falciparum Indochina infected erythrocytes, osmotic lysis OD700; higher = more signal, called active from +8 up or from −8 down
[5] = osmotic lysis modulators in infected erythrocytes, primary screen, PSAC antagonist project, cell-based, P. falciparum Indochina, OD700, 3 h (AID 1156); settings: higher = more signal, called active from +8 up or from −8 down
[6] = PSAC antagonists in infected red cells, primary screen, cell-based, P. falciparum Indochina, OD700, 18 h (AID 1157); settings: P. falciparum Indochina infected erythrocytes, osmotic lysis OD700, 18 h; higher = more signal, called active from +8 up or from −8 down
[7] = modulators of S6 phosphorylation in cells, primary screen, cell-based, A549, cytoblot, luminescence, serum-stimulated (AID 1158); settings: A549 phospho-S6 cytoblot, 5 h, higher = more signal;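 note: serum-stimulated A549 lung adenocarcinoma cells; signal is phosphorylated S6 detected by cytoblot immunostaining with HRP secondary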
[8] = target: NADPH oxidase 2 (Homo sapiens) (UniProt P04839); assay: NOX2-dependent H2O2 signal modulators, primary screen, NOX inhibitor project, cell-based, HEK293-NOX2, PMA-stimulated, Amplex Red fluorescence (AID 1159); settings: 45 min, higher = more signal, called active from +8 up or from −8 down; note: test concentration not given here
Sequence of NADPH oxidase 2 (Homo sapiens) (P04839 whole entry, looked up): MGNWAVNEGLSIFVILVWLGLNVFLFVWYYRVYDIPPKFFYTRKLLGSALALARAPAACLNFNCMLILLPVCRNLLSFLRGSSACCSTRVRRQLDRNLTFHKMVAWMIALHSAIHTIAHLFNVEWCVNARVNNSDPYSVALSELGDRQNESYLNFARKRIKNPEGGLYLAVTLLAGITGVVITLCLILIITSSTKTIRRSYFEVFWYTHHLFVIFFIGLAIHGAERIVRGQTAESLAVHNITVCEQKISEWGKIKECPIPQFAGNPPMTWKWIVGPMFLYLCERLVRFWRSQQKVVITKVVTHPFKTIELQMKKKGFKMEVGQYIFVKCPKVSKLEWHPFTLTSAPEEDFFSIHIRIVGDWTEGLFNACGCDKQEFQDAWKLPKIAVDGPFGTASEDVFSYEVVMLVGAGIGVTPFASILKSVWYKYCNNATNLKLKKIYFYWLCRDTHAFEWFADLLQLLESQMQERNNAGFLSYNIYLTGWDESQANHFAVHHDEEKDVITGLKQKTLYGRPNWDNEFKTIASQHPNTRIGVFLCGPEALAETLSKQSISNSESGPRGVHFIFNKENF

[9] = target: NADPH oxidase 4 (Homo sapiens) (UniProt Q9NPH5); assay: NOX4-dependent H2O2 signal modulators, primary screen, NOX inhibitor project, cell-based, HEK293-NOX4, tetracycline-induced, Amplex Red fluorescence (AID 1160); settings: 45 min, higher = more signal, called active from +8 up or from −8 down
Sequence of NADPH oxidase 4 (Homo sapiens) (Q9NPH5 whole entry, looked up): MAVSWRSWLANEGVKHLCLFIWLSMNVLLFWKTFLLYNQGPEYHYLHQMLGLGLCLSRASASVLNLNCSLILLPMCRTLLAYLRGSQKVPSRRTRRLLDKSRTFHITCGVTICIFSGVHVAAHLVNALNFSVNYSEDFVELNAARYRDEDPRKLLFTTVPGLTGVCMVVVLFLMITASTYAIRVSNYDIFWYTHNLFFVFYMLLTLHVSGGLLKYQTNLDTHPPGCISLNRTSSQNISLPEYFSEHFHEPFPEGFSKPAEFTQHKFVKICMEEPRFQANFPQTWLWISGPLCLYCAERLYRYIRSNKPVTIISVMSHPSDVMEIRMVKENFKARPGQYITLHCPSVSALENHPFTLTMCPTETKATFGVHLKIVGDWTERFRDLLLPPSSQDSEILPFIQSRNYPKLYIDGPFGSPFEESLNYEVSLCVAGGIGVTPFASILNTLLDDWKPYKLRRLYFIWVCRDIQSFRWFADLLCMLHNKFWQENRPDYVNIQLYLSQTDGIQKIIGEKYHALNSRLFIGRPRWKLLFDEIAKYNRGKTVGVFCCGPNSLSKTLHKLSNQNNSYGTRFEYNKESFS

[10] = target: NADPH oxidase 5 (Homo sapiens) (UniProt Q96PH1); assay: NOX5-dependent H2O2 signal modulators, primary screen, NOX inhibitor project, cell-based, HEK293-NOX5, Amplex Red fluorescence (AID 1161); settings: HEK293-NOX5, ionomycin, 45 min, higher = more signal
Sequence of NADPH oxidase 5 (Homo sapiens) (Q96PH1 whole entry, looked up): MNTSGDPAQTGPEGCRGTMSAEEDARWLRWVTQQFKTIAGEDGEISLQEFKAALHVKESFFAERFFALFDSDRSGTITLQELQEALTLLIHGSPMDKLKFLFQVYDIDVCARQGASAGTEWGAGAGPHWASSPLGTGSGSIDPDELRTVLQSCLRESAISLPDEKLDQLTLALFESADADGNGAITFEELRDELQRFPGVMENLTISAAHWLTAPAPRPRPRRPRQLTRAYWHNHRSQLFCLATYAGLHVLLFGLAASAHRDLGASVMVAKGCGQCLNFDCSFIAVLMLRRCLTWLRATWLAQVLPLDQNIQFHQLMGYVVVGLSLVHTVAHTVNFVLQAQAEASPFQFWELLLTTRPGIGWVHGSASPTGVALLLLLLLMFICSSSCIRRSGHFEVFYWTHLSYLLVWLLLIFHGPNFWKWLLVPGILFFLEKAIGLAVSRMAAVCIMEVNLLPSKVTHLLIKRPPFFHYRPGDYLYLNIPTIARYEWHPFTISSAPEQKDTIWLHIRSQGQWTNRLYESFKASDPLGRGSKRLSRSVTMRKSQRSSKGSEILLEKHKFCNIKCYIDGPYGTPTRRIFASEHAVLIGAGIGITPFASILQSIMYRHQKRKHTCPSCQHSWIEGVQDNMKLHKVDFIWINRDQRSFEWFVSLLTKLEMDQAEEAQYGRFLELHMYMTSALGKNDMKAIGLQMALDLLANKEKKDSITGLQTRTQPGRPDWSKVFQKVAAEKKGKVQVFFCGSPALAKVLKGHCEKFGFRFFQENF

Compound	z-score [1]	composite z-score [2]	z-score [3]	z-score [4]	z-score [5]	z-score [6]	z-score [7]	z-score [8]	z-score [9]	z-score [10]
CC(=O)OC[C@H]1O[C@H](CCON=C2[C@H]3CCn4c(=O)n(-c5ccccc5)c(=O)n4[C@H]3[C@H](O)[C@@H]3O[C@H]23)C=C[C@@H]1OC(C)=O	0.0711 (inactive)	0.637	0.553 (inactive)	0.0612 (inactive)	-0.192 (inactive)	0.269 (inactive)	-0.84	-0.564 (inactive)	0.0641 (inactive)	-0.0303
O=C1C[C@@H](O)[C@@H](O)[C@@H]2[C@@H]3C(=O)N(C[C@@H]4CCCO4)C(=O)[C@@H]3CC[C@@H]12	0.668 (inactive)	-0.284	0.786 (inactive)	-0.191 (inactive)	1 (inactive)	-0.0672 (inactive)	0.381	-1.38 (inactive)	0.529 (inactive)	0.624
O=C1[C@H]2[C@H]3[C@H](O)[C@H](O)CC(=NOCc4ccccc4)[C@@H]3CC[C@H]2C(=O)N1Cc1ccc2c(c1)OCO2	0.0628 (inactive)	0.217	6.28 (inactive)	1.02 (inactive)	1.06 (inactive)	0.354 (inactive)	0.0008	1.09 (inactive)	0.665 (inactive)	-1.01
CO[C@@H]1COC(=O)[C@@H]2CCCN2C(=O)[C@@H](C)COC(=O)CC=C[C@H]1C	-0.481 (inactive)	0.0553	0.202 (inactive)	-0.116 (inactive)	0.601 (inactive)	0.0246 (inactive)	-0.641	-0.48 (inactive)	0.393 (inactive)	0.0919
CON=C1[C@H]2CCn3c(=O)n(-c4ccccc4)c(=O)n3[C@H]2[C@H](O)[C@@H]2O[C@H]12	-1.04 (inactive)	-0.108	-0.713 (inactive)	-1.53 (inactive)	-0.801 (inactive)	-1.77 (inactive)	1.56	0.0197 (inactive)	0.3 (inactive)	1.26
CC(=O)OC[C@H]1OC(ON=CC[C@@H]2C=C[C@H](OC(C)=O)[C@@H](COC(C)=O)O2)[C@H](OC(C)=O)[C@@H](OC(C)=O)[C@@H]1OC(C)=O (stereo not given in full)	-0.0016 (inactive)	0.315	0.202 (inactive)	0.0995 (inactive)	0.153 (inactive)	0.22 (inactive)	-0.999	0.00176 (inactive)	0.186 (inactive)	0.0378
COC(=O)CC=C[C@H](C)[C@@H](OCc1cccc(Br)c1)[C@@H](C)[C@H](OC)C1CCCCC1	-0.533 (inactive)	-0.333	1.82 (inactive)	0.675 (inactive)	-0.0293 (inactive)	0.686 (inactive)	0.433	-0.453 (inactive)	0.286 (inactive)	0.664
COC(=O)CC=C[C@@H](C)[C@@H](C=NO[C@@H]1O[C@H](COC(C)=O)[C@@H](OC(C)=O)[C@H](OC(C)=O)[C@H]1OC(C)=O)NS(=O)(=O)c1ccc(C)cc1	-0.673 (inactive)	-0.397	0.683 (inactive)	0.54 (inactive)	1.1 (inactive)	0.294 (inactive)	-0.448	0.837 (inactive)	0.968 (inactive)	0.569
C[C@@H]1CC[C@H]2C(=O)O[C@@H](Cc3ccccc3)CN2[C@H]1c1ccc(Br)cc1	-0.28 (inactive)	-0.148	2.26 (inactive)	0.935 (inactive)	0.277 (inactive)	0.563 (inactive)	-0.536	-0.251 (inactive)	-0.286 (inactive)	-0.621
Cc1cc2c(nc1C)CCCCN2CC(C)ON=C[C@@H](C)[C@H](OCc1ccccc1)C(C)C (stereo not given in full)	-0.0958 (inactive)	-0.8	1.34 (inactive)	0.147 (inactive)	0.472 (inactive)	0.171 (inactive)	-0.732	-0.892 (inactive)	-0.45 (inactive)	-3.3
O=C1OCCC=C1C(O)CCc1ccccc1 (stereo not given)	-0.27 (inactive)	-0.057	0.512 (inactive)	-0.57 (inactive)	-0.177 (inactive)	-0.193 (inactive)	-0.136	-0.428 (inactive)	0.0181 (inactive)	0.111
C[C@H]1CC[C@H]2C(=O)OC(CO)CN2[C@@H]1c1ccc(Br)cc1 (stereo not given in full)	-0.565 (inactive)	-0.0918	0.382 (inactive)	0.675 (inactive)	0.647 (inactive)	0.223 (inactive)	-0.42	0.923 (inactive)	-1.15 (inactive)	0.324
CC(C)CON=C1C[C@@H](O)[C@@H](O)[C@@H]2[C@@H]3C(=O)N(C4CCCCC4)C(=O)[C@@H]3CC[C@H]12	0.539 (inactive)	-0.101	-0.172 (inactive)	0.193 (inactive)	0.168 (inactive)	0.0575 (inactive)	-0.545	-0.671 (inactive)	-0.118 (inactive)	-0.246
CCc1cc2c(nc1CC)CCN(CCC(C)=NOC[C@H]1O[C@H](c3ccccc3)C=C[C@@H]1Oc1ccc(OC)cc1)C2	-0.563 (inactive)	-0.0003	6.37 (inactive)	-0.735 (inactive)	2.37 (inactive)	-1.62 (inactive)	1.18	-1.83 (inactive)	-0.845 (inactive)	-2.68
C#CCCCON=C1C[C@@H](O)[C@@H](O)[C@@H]2[C@@H]3C(=O)N(c4cccc(Oc5ccccc5)c4)C(=O)[C@@H]3CC[C@H]12	0.496 (inactive)	0.042	1.7 (inactive)	0.977 (inactive)	0.773 (inactive)	0.232 (inactive)	-0.203	-0.683 (inactive)	0.186 (inactive)	-0.676
COC(=O)[C@@H]1CC[C@H](C)[C@@H](c2ccc(C)cc2)N1C(=O)c1ccc(C=NOC[C@@H](C)[C@H](OCc2ccccc2)C(C)C)cc1	-1.07 (inactive)	-0.18	1.25 (inactive)	-1.62 (inactive)	-0.467 (inactive)	-1.35 (inactive)	2.57	-1.28 (inactive)	-0.428 (inactive)	0.388
COc1cccc([C@@H]2Oc3ccc(OC)cc3C(=O)[C@H]2O)c1	-0.542 (inactive)	-0.101	4.92 (inactive)	-0.384 (inactive)	1.13 (inactive)	-1.28 (inactive)	2.08	-2.25 (inactive)	-1.51 (inactive)	-1.77
Cc1ccc(S(=O)(=O)N[C@@H]2COC(=O)[C@@H](C)COC(=O)CC=C[C@H]2C)cc1	-0.891 (inactive)	-0.103	0.124 (inactive)	0.279 (inactive)	-0.305 (inactive)	-0.113 (inactive)	-0.0223	-1.19 (inactive)	-1.59 (inactive)	-0.728
COCCNC(=O)OCC1CCCC2(CC(OC(=O)NCc3ccc4c(c3)OCO4)CC(CCC(=O)N[C@@H](C)C(=O)OC)O2)O1 (stereo not given in full)	-0.982 (inactive)	0.0341	-1.19 (inactive)	0.276 (inactive)	0.0971 (inactive)	0.296 (inactive)	-0.472	1.1 (inactive)	1.29 (inactive)	0.89
COC(=O)NCC=Cc1nc(CCCO)co1	-0.0186 (inactive)	-0.164	0.0325 (inactive)	0.496 (inactive)	-0.304 (inactive)	-0.145 (inactive)	-0.726	-0.745 (inactive)	0.996 (inactive)	0.449
CCOC(=O)[C@H](CC(C)C)NC(=O)CCC1CC(OC(=O)NCc2cccc3ccccc23)CC2(CCCC(COC(=O)NCc3cccc(C(F)(F)F)c3)O2)O1 (stereo not given in full)	0.366 (inactive)	-0.144	-0.406 (inactive)	-0.0787 (inactive)	0.976 (inactive)	0.613 (inactive)	0.273	0.176 (inactive)	0.794 (inactive)	0.259
CO[C@H]1COC(=O)[C@H](C)NC(=O)CC=C[C@@H](C)[C@H](OC)COC(=O)[C@@H](OCc2ccccc2)C=C[C@@H]1C	0.31 (inactive)	-0.0544	-0.352 (inactive)	0.101 (inactive)	0.912 (inactive)	0.378 (inactive)	-0.191	1.18 (inactive)	0.332 (inactive)	-0.017
CCCNC(=O)OC[C@H]1O[C@H](CCON=C(C)CCN2CCCc3nc(C)c(C)cc32)C=C[C@@H]1Oc1ccc(OC)cc1	0.794 (inactive)	-0.0061	5.53 (inactive)	0.722 (inactive)	0.99 (inactive)	0.318 (inactive)	-0.546	-0.995 (inactive)	0.166 (inactive)	-1.14
CC(C)CON=C1[C@H]2CCn3c(=O)n(Cc4cc5c(cc4Cl)OCO5)c(=O)n3[C@H]2[C@H](O)[C@@H]2O[C@H]12	-1.41 (inactive)	0.0004	0.292 (inactive)	-1.05 (inactive)	0.599 (inactive)	-2.22 (inactive)	0.261	0.42 (inactive)	0.223 (inactive)	-0.799
